Reference: PubChem BioAssay AID485317 (Broad Institute, 2010)
Out of some 290,000 compounds screened, about 11,000 (3.8%) were called active. The entries come from a sample that favours actives as a whole. Unmarked numbers belong to inactive results.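 Rule for the calls: active = mean replicate inhibition above about 79%, with every replicate also reaching it (limit read from the data); inconclusive = only one of the two criteria met; inactive = mean below limit and not every replicate reaching it.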

target: FAD-linked sulfhydryl oxidase ALR (Homo sapiens) (UniProt P55789); experiment: ALR-catalysed DTT oxidation blockers – biochemical, H2O2 detection, HRP-luminol luminescence, single point, primary screen (AID 485317); details: purified ALR, active compounds read high, concentration not given here
Sequence (P55789 whole entry, looked up): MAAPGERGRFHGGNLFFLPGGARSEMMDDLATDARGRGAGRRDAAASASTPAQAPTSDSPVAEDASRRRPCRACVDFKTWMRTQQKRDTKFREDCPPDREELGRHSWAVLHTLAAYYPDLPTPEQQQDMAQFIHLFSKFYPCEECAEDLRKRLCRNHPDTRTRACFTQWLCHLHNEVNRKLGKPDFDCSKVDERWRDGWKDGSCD

SMILES | inhibition
N#Cc1c(-c2cccs2)nc(SCC(=O)c2ccc(Br)cc2)[nH]c1=O | 98.5% (active)
COc1cc(/C=N/NC(=O)CNC(=O)c2ccncc2)ccc1OC(C)=O | 40.7%
O=C(CSc1nnc(-c2cccs2)n1Cc1ccco1)c1ccc2c(c1)OCO2 | 0.1%
CCOc1cc(/C=C2\C(=N)N3N=C(C)SC3=NC2=O)ccc1OCCOc1ccccc1 | -3.65%
O=C(CN1CCN(c2ccccc2O)CC1)NC(=O)NCc1ccccc1 | 13.1%
COCCNC(=O)c1ccc(-n2c(SCc3cccnc3)nc3ccccc3c2=O)cc1 | -2.07%
CCCc1cc(-c2n[nH]c(=S)n2CC)c2ccccc2n1 | -9.51%
O=S(=O)(c1ccc(Cl)cc1)c1nc(-c2ccco2)oc1N1CCCCC1 | 5.77%
COc1ccc(-c2nc3cnccn3c2NC2CCCCC2)cc1-c1cccc(Cl)c1 | 3.7%
COc1cc(S(=O)(=O)N2CCN(C(=O)C3CC3)CC2)ccc1NC(C)=O | -5.34%
OCC[C@H]1C[C@@H](O)[C@H](O)[C@@]2(OCCc3ccccc32)O1 | -5.81%
COc1ccc(NC(C)=O)cc1NC(=O)CN1CCN(c2ccccn2)CC1 | -9.42%
S=c1[nH]nc(NCCc2ccccc2)s1 | 95.1% (active)
CCOc1ncccc1C(=O)Nc1ccc2c(c1)OCCO2 | 4.02%
O=C1/C(=C\c2cccnc2)CN(Cc2ccccc2)C/C1=C\c1cccnc1 | 96.1% (active)
Cc1ccc(NC(=O)CN(C)C(=O)c2ccc(Cl)c(S(=O)(=O)NCc3ccco3)c2)cc1 | -3.45%
COc1ccc([C@H]2CC(=O)C=C(/C=C/c3ccccc3)C2)cc1 | 1.57%
CC(C)Cn1c(SCC(=O)Nc2ccc(Cl)cc2F)nc(O)cc1=O | 98.5% (active)
CCN(CC)S(=O)(=O)c1ccc2[nH]c(=O)cc(C(=O)N(C)C3CCS(=O)(=O)C3)c2c1 (configuration not stated) | -1.56%

SMILES | inhibition
CCC(=O)c1cc(F)ccc1OCC(=O)Nc1ccc2c(c1)OCCO2 | -1.15%
Oc1c(C(c2cccs2)N2CCN(c3ccc(F)cc3)CC2)sc2ncnn12 (configuration not stated) | 95.5% (active)
COc1cc(C=O)c(Br)cc1OCC(=O)NCc1ccccc1 | -3.31%
N#Cc1ccc(C2=CC(=O)C[C@H](c3ccc(Cl)cc3)C2)cc1 | -5.77%
CCCCn1c(N)c(N(CCC(C)C)C(=O)c2ccc(COc3ccccc3)o2)c(=O)[nH]c1=O | 0.673%
COc1cccc(-c2nc(CS(=O)CC(=O)NCc3ccc(F)cc3)c(C)o2)c1 (configuration not stated) | 98.8% (active)
C[C@@H]1CN([C@@H](C)CO)C(=O)c2cc(NC(=O)C3CC3)ccc2O[C@H]1CN(C)C | 1.71%
Cc1ccc(S(=O)(=O)Nc2nc(C)cc(-n3nc(C)cc3C)n2)cc1 | 7.83%
Cc1ccc(C(=O)OCC(=O)N2CCCCCC2)cc1S(=O)(=O)N1CCOCC1 | -22.6%
C#CCNC(=O)[C@H](Cc1ccc(C(=O)c2ccccc2)cc1)NC(=O)OC(C)(C)C | -2.67%
N#CCN(C(=O)COC(=O)C1CC2CCCC(C1)C2=O)c1ccccc1 (configuration not stated) | -1.07%
Nc1nc(-c2ccccc2)cc(-c2ccccc2)n1 | -2.58%
COc1cc(/C=C/C(=O)OCC(=O)c2ccccc2)cc(OC)c1OC | 3.07%
NS(=O)(=O)c1ccc(NC(=S)NNC(=O)c2cccs2)cc1 | 96.9% (active)
COc1cccc(NC(=O)CSc2nccn(-c3ccc4c(c3)OCCO4)c2=O)c1 | 98.6% (active)
O=C(CSc1ccc(-c2ccco2)nn1)Nc1cccc(F)c1 | -14%
CC(C)c1ccc(NC2CCCN(C(=O)c3ccncc3)C2)cc1 (configuration not stated) | 53.9%
CCCc1ccc(OCC(O)CN2CCN(CCO)CC2)cc1 (configuration not stated) | -1.03%
O=C(Nc1cc(S(=O)(=O)N2CCCCC2)ccc1Cl)C1COc2ccccc2O1 (configuration not stated) | 0.363%

SMILES | inhibition
CN(C(=O)CSc1nnc(-c2ccc3c(c2)OCO3)o1)C1CCS(=O)(=O)C1 (configuration not stated) | -1.02%
COc1ccc(-c2nnc(SCC(=O)c3ccco3)n2-c2ccccc2)cc1 | -5.92%
CCc1ccc(CN(C)C(=O)CCc2nnc(-c3ccc(-c4ccccc4)cc3)o2)nc1 | -6.23%
NC(=O)c1c(NC(=O)CSc2nc(N)cc(=O)[nH]2)sc2c1CCCC2 | 36%
O=C(OCc1cc(=O)n2ccsc2n1)C1(c2ccc(Cl)cc2)CC1 | -1.54%
O=C(CN1C(=O)CSC1=O)N1CCCC(Nc2ccc(F)cc2)C1 (configuration not stated) | 99.1% (active)
Cc1nc(SCC(=O)NC2CCCCC2C)c(C#N)c(C)c1C (configuration not stated) | -0.312%
O=C(COC(=O)C1(c2ccc(F)cc2)CCCC1)N1CCNC1=O | 1.5%
C/C(=N\Nc1nc2ccccc2[nH]1)c1cccs1 | 99% (active)
CN(C)CCCNC(=O)c1ccc2[nH]c3ccccc3c2c1 | -6.4%
Cc1ccccc1-n1c(C)cc(/C=C2\NC(=O)NC2=O)c1C | -11.5%
CC1=NN(C(=O)c2ccccc2Br)C(O)(c2cccnc2)C1 (configuration not stated) | -2.8%
Nc1c(C(=O)OCC(=O)Nc2ccc(OC(F)F)cc2)[nH]c(=O)[nH]c1=O | 9.56%
COc1ccc2[nH]c(=S)cc(C)c2c1 | -27.6%
Cc1cccc(C)c1Nc1nnc(SCC(=O)Nc2sccc2C#N)s1 | 14.7%
CCOc1ccc(CC(=O)NCCS(=O)(=O)N2CCN(c3ccccc3)CC2)cc1 | -1.48%
CCOC(=O)c1cccc(NC(=O)c2ccc(F)cc2F)c1 | 6.05%
CO/N=C(\C(=O)N[C@@H]1C(=O)N2C(C(=O)O)=C(COC(C)=O)CS[C@H]12)c1csc(N)n1 (stereo in doubt) | -8.83%
CCCCNC(=O)Cn1nc(C)c(S(=O)(=O)N2CCOCC2)c1C | 3.23%
